Data from PubChem BioAssay (NCI).
Compounds without any hit were thinned out: in the full panel of roughly 83,000, 20% have a hit.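 Values shown are percent growth following 48 h exposure of cells in 96-well plates to a single concentration of compound; below 10 was considered active.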 Activity calls are given as the source filed them.

Tests used:
Experiment in all cases: NCI-60 one-dose screen, 48 h (100 = growth as untreated, 0 = no growth, -100 = all killed)
Details in all cases: 10 µM unless noted
NCI-H23 lung = tested on: NCI-H23 lung
NCI-H226 lung = tested on: NCI-H226 lung
NCI-H322M lung = tested on: NCI-H322M lung
HOP-62 NSCLC = tested on: HOP-62 NSCLC
NCI-H460 lung = tested on: NCI-H460 lung
HOP-92 NSCLC = tested on: HOP-92 NSCLC
NCI-H522 lung = tested on: NCI-H522 lung
A549/ATCC NSCLC = tested on: A549/ATCC NSCLC
786-0 renal = tested on: 786-0 renal
COLO 205 colon = tested on: COLO 205 colon

Measured: growth

O=C(O)c1cn(C2CC2)c2cc(N3CCN(C(=O)N(c4ccccc4)c4nc(-c5ccccc5)cs4)CC3)c(F)cc2c1=O
active: NCI-H23 lung -3.61% | NCI-H226 lung 4.84% | NCI-H322M lung 2.44% | HOP-62 NSCLC -1.15% | NCI-H460 lung 2.93% | HOP-92 NSCLC -25% | NCI-H522 lung -25% | A549/ATCC NSCLC 9.6% | 786-0 renal 4.01% | COLO 205 colon -20.6%

N=C(N)c1ccc(-c2ccc(-c3ccc(Cl)c(Cl)c3)s2)nc1
inactive: NCI-H23 lung 67.6% | NCI-H226 lung 86.9% | HOP-62 NSCLC 36.6% | HOP-92 NSCLC 77.3%
active: NCI-H322M lung -5.24% | NCI-H460 lung -61.6% | NCI-H522 lung -34.5% | A549/ATCC NSCLC -45.6% | 786-0 renal -25.8% | COLO 205 colon -40.5%

Cc1cn(-c2cc(NC(=O)c3cncc(C#Cc4cnc(N)c5ncccc45)c3)cc(C(F)(F)F)c2)cn1
inactive: NCI-H23 lung 43.5% | NCI-H226 lung 45.7% | NCI-H322M lung 83.4% | HOP-62 NSCLC 70.9% | NCI-H460 lung 71.2% | HOP-92 NSCLC 43.3% | NCI-H522 lung 52.2% | A549/ATCC NSCLC 88.1% | 786-0 renal 71.6% | COLO 205 colon 28.4%

O=C(Nc1ccc(Oc2cccc(Cl)c2)c(Cl)c1)c1cccnc1
inactive: NCI-H23 lung 47.9% | NCI-H226 lung 54.3% | NCI-H322M lung 47.1% | HOP-62 NSCLC 38% | NCI-H460 lung 22.2% | HOP-92 NSCLC 61.3% | NCI-H522 lung 27.3% | A549/ATCC NSCLC 36.8% | 786-0 renal 39.2% | COLO 205 colon 15.4%

NC(=O)CSc1oc(-c2ccccc2)nc1S(=O)(=O)c1ccc(Br)cc1
inactive: NCI-H23 lung 79.8% | NCI-H226 lung 54.7% | NCI-H322M lung 89.8% | HOP-62 NSCLC 73.9% | NCI-H460 lung 71.6% | NCI-H522 lung 70.1% | A549/ATCC NSCLC 74.5% | 786-0 renal 25.9% | COLO 205 colon 107%
active: HOP-92 NSCLC 5.26%

CCN1C(=O)N(CC)C2C1NN=c1s/c(=C\c3ccccc3F)c(=O)n12 (stereo not given)
active: NCI-H460 lung 2.31% | NCI-H522 lung -8.42% | A549/ATCC NSCLC 7.92% | COLO 205 colon -9.98%
inactive: NCI-H23 lung 31.9% | NCI-H226 lung 48.5% | NCI-H322M lung 42.6% | HOP-62 NSCLC 35.1% | HOP-92 NSCLC 40.3% | 786-0 renal 20.6%

COc1cc2nc3cc([N+](=O)[O-])ccc3c(NCCNCC(C)O)c2cc1OC (stereo not given)
active: NCI-H23 lung -27.8% | NCI-H226 lung -11.1% | NCI-H322M lung -11.9% | HOP-62 NSCLC -19.2% | NCI-H460 lung -40.2% | HOP-92 NSCLC -42.1% | NCI-H522 lung -26.6% | A549/ATCC NSCLC -26.8% | 786-0 renal -3.6% | COLO 205 colon -76.6%

CCCCCCC12CCC(=O)N1CCc1cncn12 (stereo not given)
inactive: NCI-H23 lung 108% | NCI-H226 lung 99.8% | NCI-H322M lung 109% | HOP-62 NSCLC 100% | NCI-H460 lung 105% | HOP-92 NSCLC 113% | NCI-H522 lung 90% | A549/ATCC NSCLC 95.3% | 786-0 renal 112% | COLO 205 colon 106%

O=S(=O)(Nc1cc(F)cc(Cl)c1)c1ccc(-c2cnc(C3CC3)o2)cc1
inactive: NCI-H23 lung 44% | NCI-H226 lung 43% | NCI-H322M lung 44.5% | HOP-62 NSCLC 40.5% | NCI-H460 lung 20.7% | HOP-92 NSCLC 26.7% | A549/ATCC NSCLC 47.3% | 786-0 renal 30.7% | COLO 205 colon 24.3%
active: NCI-H522 lung 1.55%

CSc1nc2ccccc2cc1/C=[N+](\[O-])c1ccccc1
inactive: NCI-H23 lung 70% | NCI-H226 lung 73.9% | NCI-H322M lung 85.7% | HOP-62 NSCLC 67.9% | NCI-H460 lung 92.1% | HOP-92 NSCLC 53.2% | NCI-H522 lung 82.4% | A549/ATCC NSCLC 97.6% | 786-0 renal 74.6% | COLO 205 colon 103%

Cn1cc(C(=O)c2nc(-c3c[nH]c4ccccc34)no2)c2cc(F)ccc21
inactive: NCI-H23 lung 65.1% | NCI-H226 lung 75.7% | NCI-H322M lung 62.3% | HOP-62 NSCLC 30.5% | NCI-H460 lung 14.1% | HOP-92 NSCLC 43.6% | A549/ATCC NSCLC 40.6% | 786-0 renal 54.6% | COLO 205 colon 34.7%
active: NCI-H522 lung 2.36%

CN(C)c1ccc(C(=O)OCCCCCCl)cc1
inactive: NCI-H23 lung 90.7% | NCI-H226 lung 99% | NCI-H322M lung 85.4% | HOP-62 NSCLC 91.8% | NCI-H460 lung 104% | HOP-92 NSCLC 89.3% | NCI-H522 lung 89.2% | A549/ATCC NSCLC 100% | 786-0 renal 95.3% | COLO 205 colon 110%

COc1ccc(Nc2nc(-c3cc(O)c(C)c(C)c3O)cs2)cc1
inactive: NCI-H23 lung 78.1% | NCI-H226 lung 96.3% | NCI-H322M lung 90.9% | HOP-62 NSCLC 69.9% | NCI-H460 lung 39% | HOP-92 NSCLC 90.5% | NCI-H522 lung 34.8% | A549/ATCC NSCLC 58% | 786-0 renal 102% | COLO 205 colon 115%

COc1ccc(NC2=C(I)C(=O)c3ncccc3C2=O)cc1
inactive: NCI-H226 lung 82.2% | NCI-H322M lung 17.4% | HOP-92 NSCLC 75.3% | 786-0 renal 11.3%
active: NCI-H23 lung -43.7% | HOP-62 NSCLC -62% | NCI-H460 lung -57.2% | NCI-H522 lung -69.4% | A549/ATCC NSCLC 0.0675% | COLO 205 colon -53.7%

COc1ccc(/C=C/C(=O)c2cc3c(N)c(C(=O)Nc4cccc5ccccc45)sc3nc2C)cc1
inactive: NCI-H23 lung 85.1% | NCI-H226 lung 85% | NCI-H322M lung 95.8% | HOP-62 NSCLC 74.5% | NCI-H460 lung 75.9% | HOP-92 NSCLC 77.1% | NCI-H522 lung 26.1% | A549/ATCC NSCLC 68.7% | 786-0 renal 46.4% | COLO 205 colon 103%

N#Cc1c(-c2ccc(Cl)cc2)c(C#N)c2c(C#N)c(N)nn2c1N
inactive: NCI-H23 lung 98.1% | NCI-H226 lung 86.8% | NCI-H322M lung 81.7% | HOP-62 NSCLC 79.5% | NCI-H460 lung 86.9% | HOP-92 NSCLC 61% | NCI-H522 lung 64.8% | A549/ATCC NSCLC 77.4% | 786-0 renal 86.6% | COLO 205 colon 95.2%

CN1CCN(C(=O)c2ccc(NC(=O)c3cc4c(nn3)NCCN4Cc3cc(Cl)ccc3Cl)cc2)CC1
inactive: NCI-H23 lung 74.3% | NCI-H226 lung 36.8% | NCI-H322M lung 95.8% | HOP-62 NSCLC 82.3% | NCI-H460 lung 53.4% | HOP-92 NSCLC 67.2% | NCI-H522 lung 36.1% | A549/ATCC NSCLC 55.2% | 786-0 renal 75.2% | COLO 205 colon 71.1%

Oc1c(I)cc(I)cc1CNCCN(Cc1ccccn1)Cc1ccccn1
active: NCI-H23 lung -14% | NCI-H226 lung -65.1% | NCI-H322M lung -30.4% | HOP-62 NSCLC -65.1% | NCI-H460 lung -56.5% | HOP-92 NSCLC -61.8% | NCI-H522 lung -27.6% | A549/ATCC NSCLC -33.3% | 786-0 renal -95.2% | COLO 205 colon -34.6%

Cc1ccc(C(=O)c2ccc(CC(=O)N/N=C/c3ccccc3O)n2C)cc1
inactive: NCI-H23 lung 82.9% | NCI-H226 lung 97% | NCI-H322M lung 78.9% | HOP-62 NSCLC 76% | NCI-H460 lung 76.6% | HOP-92 NSCLC 98.6% | NCI-H522 lung 75.2% | A549/ATCC NSCLC 86.1% | 786-0 renal 96.8% | COLO 205 colon 101%

CCOC(=O)c1ccc2c(c1)nc(-c1ccccc1)n2C1CCCCC1
inactive: NCI-H23 lung 90.3% | NCI-H226 lung 120% | NCI-H322M lung 83.1% | HOP-62 NSCLC 65% | NCI-H460 lung 107% | HOP-92 NSCLC 91.7% | NCI-H522 lung 73.6% | A549/ATCC NSCLC 68.3% | 786-0 renal 88.5% | COLO 205 colon 76.3%

Cc1cccc(CNc2c3ccccc3nc3ccccc23)c1
inactive: NCI-H23 lung 29.7% | NCI-H226 lung 40.6% | NCI-H322M lung 40.3% | HOP-62 NSCLC 40.4% | NCI-H522 lung 52.1% | A549/ATCC NSCLC 22.6% | 786-0 renal 24.2%
active: NCI-H460 lung 8.71% | HOP-92 NSCLC 7.05% | COLO 205 colon -16.2%

O=C1C(Cl)=C(Nc2ccc(S(=O)(=O)N3CCOCC3)cc2)C(=O)c2ccccc21
inactive: NCI-H23 lung 83.5% | NCI-H226 lung 84.5% | NCI-H322M lung 99.8% | HOP-62 NSCLC 86.3% | NCI-H460 lung 94.9% | HOP-92 NSCLC 25.7% | NCI-H522 lung 21% | A549/ATCC NSCLC 80.8% | 786-0 renal 71% | COLO 205 colon 104%

CC(O)(c1ccccc1)C(c1ccccc1)C1CCCCN1 (stereo not given)
inactive: NCI-H23 lung 107% | NCI-H226 lung 102% | NCI-H322M lung 88.5% | HOP-62 NSCLC 99.3% | NCI-H460 lung 103% | HOP-92 NSCLC 90.3% | NCI-H522 lung 95.1% | A549/ATCC NSCLC 88.1% | 786-0 renal 103% | COLO 205 colon 103%

CCOC(=O)C1=C(c2ccccc2)N=C2SC=C(c3ccc(Cl)cc3)N2C1c1ccc(Cl)cc1 (stereo not given)
inactive: NCI-H23 lung 64.2% | NCI-H226 lung 79.5% | NCI-H322M lung 88.5% | HOP-62 NSCLC 91.6% | NCI-H460 lung 83.3% | HOP-92 NSCLC 69.8% | NCI-H522 lung 79.9% | A549/ATCC NSCLC 77% | 786-0 renal 84.4% | COLO 205 colon 76.2%

Nc1n[nH]c2cccc(C#Cc3cccc(NC(=O)c4cc(F)cc(C(F)(F)F)c4)c3)c12
inactive: NCI-H23 lung 65.8% | NCI-H226 lung 46.6% | NCI-H322M lung 93.9% | HOP-62 NSCLC 95.2% | NCI-H460 lung 77.8% | HOP-92 NSCLC 39.1% | NCI-H522 lung 62.6% | A549/ATCC NSCLC 84.4% | 786-0 renal 86.4% | COLO 205 colon 83.7%

CC/C(=C(/c1ccc(Cl)cc1)c1ccc(OCCN2CCCCC2)cc1)c1ccc(OC)cc1
inactive: NCI-H23 lung 50.8% | NCI-H226 lung 81.3% | NCI-H322M lung 81% | HOP-62 NSCLC 86.8% | NCI-H460 lung 32% | HOP-92 NSCLC 57% | NCI-H522 lung 65.1% | A549/ATCC NSCLC 56.1% | 786-0 renal 52% | COLO 205 colon 40.4%

O=C(/C=C/c1cn(-c2ccccc2)nc1-c1ccc(Cl)cc1)c1ccc(F)cc1
inactive: NCI-H23 lung 69.9% | NCI-H226 lung 85.8% | NCI-H322M lung 77.2% | HOP-62 NSCLC 102% | NCI-H460 lung 74% | HOP-92 NSCLC 99.2% | NCI-H522 lung 87.1% | A549/ATCC NSCLC 79.7% | 786-0 renal 62.8% | COLO 205 colon 93.4%
